Measurements from ChEMBL document CHEMBL1201862, “PubChem BioAssay data set” (2004).
Hit rate of the full screen: of about 400,000 compounds, about 2,100 (0.53%) were called active. Not shown: some 14% with an inconclusive outcome. The rule behind the calls is not given here. This excerpt belongs to a sample that is enriched for actives.

Target: Ataxin-2 (Homo sapiens) (UniProt Q99700)
Experiment: qHTS for Inhibitors of ATXN expression.
Format: functional

Chain of Ataxin-2 (Homo sapiens) (Q99700 whole entry): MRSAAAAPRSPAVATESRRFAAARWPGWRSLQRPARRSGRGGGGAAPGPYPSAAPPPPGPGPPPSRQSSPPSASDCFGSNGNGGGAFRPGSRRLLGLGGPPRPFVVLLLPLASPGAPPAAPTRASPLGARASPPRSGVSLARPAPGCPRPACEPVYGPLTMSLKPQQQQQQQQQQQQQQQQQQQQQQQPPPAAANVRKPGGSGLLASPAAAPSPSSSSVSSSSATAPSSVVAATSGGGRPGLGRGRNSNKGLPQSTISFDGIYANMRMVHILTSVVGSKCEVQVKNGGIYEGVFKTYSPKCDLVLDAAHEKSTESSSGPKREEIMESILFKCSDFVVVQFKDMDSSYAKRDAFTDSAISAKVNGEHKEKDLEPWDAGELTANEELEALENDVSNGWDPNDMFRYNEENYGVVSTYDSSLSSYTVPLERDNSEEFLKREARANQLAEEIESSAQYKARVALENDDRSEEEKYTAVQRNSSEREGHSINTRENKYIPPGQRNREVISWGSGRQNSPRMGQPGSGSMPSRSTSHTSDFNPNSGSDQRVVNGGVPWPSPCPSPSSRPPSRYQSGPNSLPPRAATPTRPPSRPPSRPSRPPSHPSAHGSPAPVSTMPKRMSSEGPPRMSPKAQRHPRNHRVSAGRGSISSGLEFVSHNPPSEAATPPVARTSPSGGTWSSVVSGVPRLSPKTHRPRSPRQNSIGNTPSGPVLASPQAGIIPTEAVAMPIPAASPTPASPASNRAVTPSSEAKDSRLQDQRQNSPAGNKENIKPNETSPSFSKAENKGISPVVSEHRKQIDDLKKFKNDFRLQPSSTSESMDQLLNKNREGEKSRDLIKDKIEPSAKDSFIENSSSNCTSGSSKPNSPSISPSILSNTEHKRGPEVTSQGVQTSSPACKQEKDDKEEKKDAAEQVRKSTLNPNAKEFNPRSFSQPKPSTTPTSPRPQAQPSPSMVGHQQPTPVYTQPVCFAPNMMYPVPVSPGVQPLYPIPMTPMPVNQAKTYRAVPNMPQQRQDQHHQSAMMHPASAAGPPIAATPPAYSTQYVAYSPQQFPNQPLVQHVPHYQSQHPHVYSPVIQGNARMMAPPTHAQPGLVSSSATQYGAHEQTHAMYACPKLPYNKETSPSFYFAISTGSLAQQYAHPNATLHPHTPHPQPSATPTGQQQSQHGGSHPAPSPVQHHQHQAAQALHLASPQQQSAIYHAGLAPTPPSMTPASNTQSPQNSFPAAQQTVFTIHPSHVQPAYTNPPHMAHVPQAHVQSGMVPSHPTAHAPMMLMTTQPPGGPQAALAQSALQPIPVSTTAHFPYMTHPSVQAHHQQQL

Row | SMILES | Potency
1 | O=C(Nc1ccc2c(c1)OCCO2)c1cccc2nc3ccccc3nc12 | 35.5 µM (active)
2 | CCc1c(C)c2cc(Cl)c(O)c(CN3CCCC3)c2oc1=O | inactive
3 | Cc1c(-c2ccccc2)cnc2c(C)cccc12 | inactive
4 | CC1(Cc2cccc(C(F)(F)F)c2)C(=O)Nc2ccc(-c3ccc(F)c(Cl)c3)cc21 (stereo not drawn) | 39.8 µM (active)
5 | Cc1onc(-c2ccccc2)c1C(=O)OCCOc1ccccc1F | inactive
6 | COCCn1c2nc(=O)n(-c3ccccc3)c(=O)c-2nc2ccccc21 | inactive
7 | O=C(CCN1CCCC1Cc1ccccc1)c1ccc2c(c1)OCCO2 (stereo not drawn) | 31.6 µM (active)
8 | O=C(CCS(=O)(=O)c1ccc(F)cc1)Nc1nc(-c2ccncc2)cs1 | 39.8 µM (active)
9 | Cc1ccc(-c2cn3nc(-c4ccccc4)c(-c4ccccc4)nc3n2)cc1 | inactive
10 | O=C(CC1Sc2ccccc2NC1=O)OCc1cc(=O)oc2cc(O)ccc12 (stereo not drawn) | inactive
11 | COc1ccc(C(=O)/C=C/c2cn(CC(O)CN3CCN(C)CC3)c3ccccc23)cc1OC (stereo not drawn) | inactive
12 | Cc1cc(NC(=O)CCC(=O)N(C(C(=O)NC(C)(C)C)c2ccccc2Cl)C(C)(C)C)no1 (stereo not drawn) | inactive
13 | O=C(CN1CCN(c2ccccc2)CC1)Nc1scc2c1c(=O)oc1ccccc12 | inactive
14 | Nc1cccc(Oc2c(F)c(F)c(Oc3cccc(N)c3)c(F)c2F)c1 | inactive
15 | O=C(NCCCN1CCOCC1)c1cc2nc(-c3ccco3)cc(C(F)(F)F)n2n1 | inactive
16 | CC(=O)c1ccc(NS(=O)(=O)c2ccc3c(c2)N(C(C)=O)CCO3)cc1 | inactive
17 | CCc1nnc(NS(=O)(=O)c2ccc(NC(=O)c3cccc(Cl)c3)cc2)s1 | inactive
18 | CN(C(=O)COC(=O)c1nnc(O)c2ccccc12)c1ccccc1 | inactive
19 | Cc1ccc(C2C=C(c3ccccc3)Nc3ncnn32)cc1 (stereo not drawn) | inactive
20 | Cc1c(Cc2ccccc2)c(=O)oc2cc(O)cc(O)c12 | inactive
21 | COc1ccc(N/C=C2/C(=O)N(c3cccc(C)n3)C(=O)c3ccccc32)c(OC)c1 | inactive

Row | SMILES | Potency
22 | CCCCCc1c(-c2cccc(OC)c2)ncn1CCc1ccccc1OC | 31.6 µM (active)
23 | C=C[S+]([O-])c1sc(Cl)c(N2CCOCC2)c1[N+](=O)[O-] (stereo not drawn) | 15 µM (active)
24 | COc1cccc(CNc2nc[nH]n2)c1OCc1ccccc1F | inactive
25 | COC(=O)[C@@]1(Cc2ccc(F)cc2)[C@H]2c3cc(C(=O)N4CCCC4)n(CC4CC4)c3C[C@H]2CN1C(=O)c1ccccc1 | 39.8 µM (active)
26 | COCCNc1cc(C)nc2cc(-c3ccc(C)cc3)nn12 | inactive
27 | COc1ccc2c(c1)/C(=C\c1cccc(/C=C3/C(=O)Nc4ccc(OC)cc43)n1)C(=O)N2 | 0.891 µM (active)
28 | CN(c1ccccc1)S(=O)(=O)c1ccc(Cl)c(C(=O)Nc2nn[nH]n2)c1 | inactive
29 | NS(=O)(=O)c1ccc(CNC(=O)/C=C/c2ccco2)cc1 | inactive
30 | Nc1ccc(N=Nc2ccc(O)cc2)c(N)n1 | 21.2 µM (active)
31 | Cc1sc(N)c(C(=O)c2ccccc2)c1C | inactive
32 | CCOC(=O)COc1cccc2c(=O)n(CC(=O)N3CCC(C)CC3)ccc12 | inactive
33 | Cc1cc(C(=O)c2ccc(Cl)cc2)c(NC(=O)CCl)s1 | 39.8 µM (active)
34 | CC1(C)CC(=O)c2sc(NC(=O)CCS(=O)(=O)c3ccccc3)nc2C1 | 37.7 µM (active)
35 | Cc1c(Cc2ccccc2)c(NCCCO)n2c(nc3ccccc32)c1C#N | inactive
36 | COC(=O)Cn1nnnc1-c1nc2cc(C)c(C)cc2nc1O | inactive
37 | Cc1ccc(C(=O)OCC(=O)NCc2ccco2)cc1C | inactive
38 | O=C(CN1CCCC1)Nc1ccc(Br)cc1 | inactive
39 | CCCOc1ccccc1NC(=O)/C=C/C(N)=O | 35.5 µM (active)
40 | CC(C)=CCc1cc([C@@H]2COc3c(ccc4c3C=CC(C)(C)O4)C2)c(O)cc1O | 35.5 µM (active)
41 | COc1cc(OC)nc(C(NC(=O)C2CCN(Cc3c[nH]c4ccccc34)CC2)c2ccc(Cl)cc2)n1 (stereo not drawn) | 35.5 µM (active)
42 | COc1ccccc1N/C=C/c1onc(C)c1[N+](=O)[O-] | inactive

Row | SMILES | Potency
43 | Cc1ccnn1CC(=O)N/N=C/c1c[nH]nc1-c1ccccc1 | inactive
44 | COc1ccc(C2C=C(c3ccc(F)cc3)Nc3nc(-c4ccc(Cl)cc4)nn32)cc1 (stereo not drawn) | inactive
45 | O=c1oc2cc(O)ccc2cc1-c1ccccc1 | inactive
46 | Oc1nc2ccccc2nc1-c1nnnn1Cc1ccccc1 | inactive
47 | O=C(C1CCN(S(=O)(=O)c2c(Cl)cccc2Cl)CC1)N1CCCCCCC1 | inactive
48 | COc1ccc(CN2CCN(CC3CC3)CC2CCO)c(C)c1C (stereo not drawn) | inactive
49 | CC1=CC(=Nc2c(C)n(C)n(-c3ccccc3)c2=O)C=C(C)C1=O | 35.5 µM (active)
50 | C/C(=N\NC(=O)CC#N)c1cc2ccc(O)cc2oc1=O | inactive
51 | COc1ccc2c(c1)cc(C(=O)N/N=C/c1c(O)c(C(=O)O)cc3ccccc13)n2C | inactive
52 | O=C(Cn1ncc(Cl)c(Cl)c1=O)N1CCc2ccccc21 | 7.52 µM (active)
53 | COc1cc(/C=C/C(=O)c2ccc(C)cc2)ccc1OCC#N | 39.8 µM (active)
54 | CC(C)=CCN1CCN(Cc2cccc3nonc23)CC1CCO (stereo not drawn) | inactive
55 | O=[N+]([O-])c1ccc(N/N=C/c2ccc(OCc3cccc4ccccc34)cc2)nc1 | inactive
56 | CCCCCC(=O)N1C[C@H](n2cc(COC(=O)c3ccccc3)nn2)[C@@H](O)C[C@@H]1c1ccc(Cl)cc1 | 39.8 µM (active)
57 | COc1ccc(N2C3=C(C(=O)CC(C)(C)C3)C(c3ccccc3OC)C3=C2CC(C)(C)CC3=O)cc1 | inactive
58 | CN1C2CCC1/C(=C/c1cccn1C)C(=O)/C2=C\c1cccn1C | inactive
59 | CC1=NN(c2ccccc2)C(=O)/C1=C/C=C/c1ccc(N(C)C)cc1 | 17.8 µM (active)
60 | CN(C1=NS(=O)(=O)c2ccccc21)c1ccc(OC(=O)c2ccncc2)cc1 | inactive
61 | COc1ccc(-c2nc3c(-c4ccccc4)cnn3cc2C)cc1F | inactive
62 | CCOc1ccc(C2C=C(c3ccc(C)cc3)Nc3nnnn32)cc1 (stereo not drawn) | inactive
63 | COc1ccc(-c2c(C)nn3c(N4CCOCC4)cc(C)nc23)cc1OC | inactive
